How the values were obtained:
[1] = test system: Proto-oncogene tyrosine-protein kinase receptor Ret (Homo sapiens), P07949 [Y791F]; conditions: at 1 µM
[2] = biological target: Macrophage-stimulating protein receptor (Homo sapiens) (UniProt Q04912); conditions: at 0.1 µM
[3] = biological target: Macrophage-stimulating protein receptor (Homo sapiens) (UniProt Q04912); conditions: at 1 µM
[4] = biological target: Proto-oncogene tyrosine-protein kinase ROS (Homo sapiens) (UniProt P08922); conditions: at 0.1 µM
Proto-oncogene tyrosine-protein kinase ROS (Homo sapiens), sequence (P08922 whole entry): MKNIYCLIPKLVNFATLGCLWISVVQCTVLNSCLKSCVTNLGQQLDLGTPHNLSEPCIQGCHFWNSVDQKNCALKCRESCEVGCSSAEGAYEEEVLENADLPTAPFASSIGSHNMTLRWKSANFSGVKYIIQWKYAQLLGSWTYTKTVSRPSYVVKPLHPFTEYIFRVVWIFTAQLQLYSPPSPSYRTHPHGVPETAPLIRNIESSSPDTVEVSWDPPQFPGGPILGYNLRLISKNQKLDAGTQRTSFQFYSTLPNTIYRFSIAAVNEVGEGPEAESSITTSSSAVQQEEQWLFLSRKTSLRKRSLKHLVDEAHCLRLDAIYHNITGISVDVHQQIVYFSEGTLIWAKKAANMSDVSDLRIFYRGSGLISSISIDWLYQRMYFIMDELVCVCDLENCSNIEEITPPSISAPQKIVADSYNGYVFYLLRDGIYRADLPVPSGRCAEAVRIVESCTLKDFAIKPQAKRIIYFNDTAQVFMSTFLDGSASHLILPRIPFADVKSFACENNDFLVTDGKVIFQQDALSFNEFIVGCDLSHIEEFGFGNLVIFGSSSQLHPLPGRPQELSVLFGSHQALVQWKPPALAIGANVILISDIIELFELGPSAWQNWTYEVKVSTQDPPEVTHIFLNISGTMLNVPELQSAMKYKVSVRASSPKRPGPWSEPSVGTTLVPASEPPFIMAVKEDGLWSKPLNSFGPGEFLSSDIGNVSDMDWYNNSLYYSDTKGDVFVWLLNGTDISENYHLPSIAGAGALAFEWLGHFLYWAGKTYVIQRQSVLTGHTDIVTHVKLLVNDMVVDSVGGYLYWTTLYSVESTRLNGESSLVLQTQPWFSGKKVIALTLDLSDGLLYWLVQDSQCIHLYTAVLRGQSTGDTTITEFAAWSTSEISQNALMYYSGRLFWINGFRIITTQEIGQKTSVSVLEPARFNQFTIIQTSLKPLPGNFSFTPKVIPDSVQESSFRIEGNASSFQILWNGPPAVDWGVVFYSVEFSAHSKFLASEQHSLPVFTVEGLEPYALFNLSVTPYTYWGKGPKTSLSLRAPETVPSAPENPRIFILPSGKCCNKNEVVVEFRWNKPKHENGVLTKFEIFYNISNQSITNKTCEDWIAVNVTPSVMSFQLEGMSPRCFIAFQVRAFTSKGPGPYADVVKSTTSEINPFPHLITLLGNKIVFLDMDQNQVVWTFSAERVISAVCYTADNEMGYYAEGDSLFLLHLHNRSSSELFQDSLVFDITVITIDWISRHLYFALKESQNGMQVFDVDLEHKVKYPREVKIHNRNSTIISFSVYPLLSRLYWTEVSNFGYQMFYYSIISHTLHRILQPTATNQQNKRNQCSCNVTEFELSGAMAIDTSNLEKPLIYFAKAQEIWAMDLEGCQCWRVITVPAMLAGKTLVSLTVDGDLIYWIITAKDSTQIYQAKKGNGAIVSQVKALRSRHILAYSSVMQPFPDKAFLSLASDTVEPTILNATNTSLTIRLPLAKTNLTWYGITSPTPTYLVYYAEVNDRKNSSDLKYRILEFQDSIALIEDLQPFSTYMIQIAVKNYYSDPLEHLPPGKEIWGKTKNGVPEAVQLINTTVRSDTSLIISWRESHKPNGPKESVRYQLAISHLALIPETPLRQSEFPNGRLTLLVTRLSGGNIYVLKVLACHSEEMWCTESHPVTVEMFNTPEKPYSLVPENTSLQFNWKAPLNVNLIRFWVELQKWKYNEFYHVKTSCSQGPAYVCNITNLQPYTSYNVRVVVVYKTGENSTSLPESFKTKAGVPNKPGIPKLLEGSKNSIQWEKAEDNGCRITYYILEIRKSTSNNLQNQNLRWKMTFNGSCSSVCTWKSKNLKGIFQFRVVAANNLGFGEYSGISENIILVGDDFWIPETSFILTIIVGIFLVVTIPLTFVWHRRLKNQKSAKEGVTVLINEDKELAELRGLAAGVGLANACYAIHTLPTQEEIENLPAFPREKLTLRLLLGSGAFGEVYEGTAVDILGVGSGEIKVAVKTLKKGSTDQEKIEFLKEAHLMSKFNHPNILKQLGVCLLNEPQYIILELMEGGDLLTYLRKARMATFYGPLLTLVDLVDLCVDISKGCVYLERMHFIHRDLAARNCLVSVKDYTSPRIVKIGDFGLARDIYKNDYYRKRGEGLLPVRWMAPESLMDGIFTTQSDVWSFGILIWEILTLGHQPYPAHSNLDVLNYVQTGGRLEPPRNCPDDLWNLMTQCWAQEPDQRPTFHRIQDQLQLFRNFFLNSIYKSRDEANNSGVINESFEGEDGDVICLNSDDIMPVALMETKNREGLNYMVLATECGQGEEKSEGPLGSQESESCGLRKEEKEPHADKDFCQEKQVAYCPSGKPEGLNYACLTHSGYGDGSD

[5] = biological target: Proto-oncogene tyrosine-protein kinase ROS (Homo sapiens) (UniProt P08922); conditions: at 1 µM
[6] = biological target: Proto-oncogene tyrosine-protein kinase Src (Homo sapiens) (UniProt P12931); conditions: at 0.1 µM
Proto-oncogene tyrosine-protein kinase Src (Homo sapiens), sequence (P12931 2-536 limits assumed): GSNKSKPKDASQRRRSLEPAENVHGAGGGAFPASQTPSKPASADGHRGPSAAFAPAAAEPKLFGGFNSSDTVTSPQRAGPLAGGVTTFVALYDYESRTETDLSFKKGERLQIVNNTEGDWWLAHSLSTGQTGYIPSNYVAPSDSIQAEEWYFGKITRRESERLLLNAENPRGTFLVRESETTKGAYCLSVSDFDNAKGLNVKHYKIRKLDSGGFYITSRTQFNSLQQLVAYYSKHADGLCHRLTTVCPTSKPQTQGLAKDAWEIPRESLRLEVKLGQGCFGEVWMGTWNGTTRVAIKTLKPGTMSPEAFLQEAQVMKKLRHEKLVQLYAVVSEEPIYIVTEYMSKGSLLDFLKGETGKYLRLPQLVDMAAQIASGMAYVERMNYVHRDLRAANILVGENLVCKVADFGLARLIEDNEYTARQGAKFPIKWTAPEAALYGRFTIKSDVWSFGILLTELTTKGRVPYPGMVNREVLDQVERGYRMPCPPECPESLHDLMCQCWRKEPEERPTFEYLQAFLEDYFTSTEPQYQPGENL

[7] = biological target: Proto-oncogene tyrosine-protein kinase Src (Homo sapiens) (UniProt P12931); conditions: at 1 µM
[8] = biological target: Tyrosine-protein kinase Srms (Homo sapiens) (UniProt Q9H3Y6); conditions: at 0.1 µM
Tyrosine-protein kinase Srms (Homo sapiens), sequence (Q9H3Y6 whole entry): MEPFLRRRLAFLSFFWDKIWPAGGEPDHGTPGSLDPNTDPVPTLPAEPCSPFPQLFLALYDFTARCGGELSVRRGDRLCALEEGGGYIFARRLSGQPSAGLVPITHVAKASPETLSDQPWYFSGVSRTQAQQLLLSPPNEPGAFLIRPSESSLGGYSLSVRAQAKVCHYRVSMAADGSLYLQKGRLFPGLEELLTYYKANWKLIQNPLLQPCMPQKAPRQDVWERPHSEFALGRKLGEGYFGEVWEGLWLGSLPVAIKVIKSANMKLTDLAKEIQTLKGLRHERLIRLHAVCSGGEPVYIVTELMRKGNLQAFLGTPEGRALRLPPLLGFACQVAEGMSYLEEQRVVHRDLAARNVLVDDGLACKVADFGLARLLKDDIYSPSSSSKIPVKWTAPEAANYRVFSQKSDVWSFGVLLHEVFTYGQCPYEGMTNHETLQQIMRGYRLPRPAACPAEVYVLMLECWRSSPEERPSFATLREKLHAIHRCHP

[9] = biological target: Tyrosine-protein kinase Srms (Homo sapiens) (UniProt Q9H3Y6); conditions: at 1 µM
[10] = biological target: Tyrosine-protein kinase SYK (Homo sapiens) (UniProt P43405); conditions: at 0.1 µM
[11] = biological target: Tyrosine-protein kinase SYK (Homo sapiens) (UniProt P43405); conditions: at 1 µM
[12] = biological target: T1, Tyrosine-protein kinase Tec (Homo sapiens) (UniProt P42680); conditions: at 0.1 µM
T1 sequence (whole entry): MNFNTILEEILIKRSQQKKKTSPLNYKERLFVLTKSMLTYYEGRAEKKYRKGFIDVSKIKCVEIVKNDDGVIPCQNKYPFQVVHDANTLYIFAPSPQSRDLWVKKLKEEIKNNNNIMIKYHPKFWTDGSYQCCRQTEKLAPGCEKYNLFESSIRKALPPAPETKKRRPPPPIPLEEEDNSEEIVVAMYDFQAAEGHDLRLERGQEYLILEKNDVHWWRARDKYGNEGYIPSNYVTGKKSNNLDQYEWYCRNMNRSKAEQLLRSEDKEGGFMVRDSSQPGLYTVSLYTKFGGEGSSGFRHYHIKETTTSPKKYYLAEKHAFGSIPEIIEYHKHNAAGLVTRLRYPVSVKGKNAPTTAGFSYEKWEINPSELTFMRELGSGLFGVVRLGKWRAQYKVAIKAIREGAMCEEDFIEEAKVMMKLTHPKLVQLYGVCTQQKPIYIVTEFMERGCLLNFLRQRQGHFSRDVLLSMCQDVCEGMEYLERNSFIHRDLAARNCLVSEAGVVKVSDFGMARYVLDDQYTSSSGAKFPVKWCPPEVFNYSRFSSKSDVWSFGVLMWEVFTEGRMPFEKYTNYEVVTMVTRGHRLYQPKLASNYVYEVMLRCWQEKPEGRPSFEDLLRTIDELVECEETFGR

[13] = biological target: T1, Tyrosine-protein kinase Tec (Homo sapiens); conditions: at 1 µM
[14] = biological target: Angiopoietin-1 receptor (Homo sapiens) (UniProt Q02763); conditions: at 0.1 µM
Angiopoietin-1 receptor (Homo sapiens), sequence (Q02763 whole entry): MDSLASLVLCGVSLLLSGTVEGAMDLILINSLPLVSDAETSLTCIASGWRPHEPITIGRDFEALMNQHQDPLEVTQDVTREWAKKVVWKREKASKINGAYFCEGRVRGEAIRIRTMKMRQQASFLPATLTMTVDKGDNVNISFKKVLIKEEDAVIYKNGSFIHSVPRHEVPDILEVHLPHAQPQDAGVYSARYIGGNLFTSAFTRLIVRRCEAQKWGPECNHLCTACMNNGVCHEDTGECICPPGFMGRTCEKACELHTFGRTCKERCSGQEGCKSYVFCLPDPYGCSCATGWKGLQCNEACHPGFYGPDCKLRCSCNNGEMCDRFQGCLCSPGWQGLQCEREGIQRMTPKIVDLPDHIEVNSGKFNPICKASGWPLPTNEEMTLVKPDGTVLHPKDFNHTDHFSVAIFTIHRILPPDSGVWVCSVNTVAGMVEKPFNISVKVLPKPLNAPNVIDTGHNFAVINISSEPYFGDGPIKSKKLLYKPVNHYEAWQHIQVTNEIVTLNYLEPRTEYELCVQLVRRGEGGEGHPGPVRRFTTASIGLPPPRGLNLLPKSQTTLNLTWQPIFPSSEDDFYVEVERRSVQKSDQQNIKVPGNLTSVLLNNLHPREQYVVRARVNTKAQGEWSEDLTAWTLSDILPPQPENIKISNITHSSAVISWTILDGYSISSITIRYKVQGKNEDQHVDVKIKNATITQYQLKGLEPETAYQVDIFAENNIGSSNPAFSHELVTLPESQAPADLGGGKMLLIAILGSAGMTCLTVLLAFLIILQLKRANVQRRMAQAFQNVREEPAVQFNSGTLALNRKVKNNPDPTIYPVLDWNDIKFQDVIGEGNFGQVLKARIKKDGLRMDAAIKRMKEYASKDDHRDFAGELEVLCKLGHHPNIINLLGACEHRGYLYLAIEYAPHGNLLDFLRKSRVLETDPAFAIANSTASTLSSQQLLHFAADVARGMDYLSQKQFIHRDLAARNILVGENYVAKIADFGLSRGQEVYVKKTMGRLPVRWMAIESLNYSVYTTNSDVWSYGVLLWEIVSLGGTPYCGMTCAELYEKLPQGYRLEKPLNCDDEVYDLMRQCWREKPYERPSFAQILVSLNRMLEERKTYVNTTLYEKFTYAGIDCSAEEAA

[15] = biological target: Angiopoietin-1 receptor (Homo sapiens) (UniProt Q02763); conditions: at 1 µM
[16] = biological target: T2, Non-receptor tyrosine-protein kinase TNK1 (Homo sapiens) (UniProt Q13470); conditions: at 0.1 µM
T2 sequence (whole entry): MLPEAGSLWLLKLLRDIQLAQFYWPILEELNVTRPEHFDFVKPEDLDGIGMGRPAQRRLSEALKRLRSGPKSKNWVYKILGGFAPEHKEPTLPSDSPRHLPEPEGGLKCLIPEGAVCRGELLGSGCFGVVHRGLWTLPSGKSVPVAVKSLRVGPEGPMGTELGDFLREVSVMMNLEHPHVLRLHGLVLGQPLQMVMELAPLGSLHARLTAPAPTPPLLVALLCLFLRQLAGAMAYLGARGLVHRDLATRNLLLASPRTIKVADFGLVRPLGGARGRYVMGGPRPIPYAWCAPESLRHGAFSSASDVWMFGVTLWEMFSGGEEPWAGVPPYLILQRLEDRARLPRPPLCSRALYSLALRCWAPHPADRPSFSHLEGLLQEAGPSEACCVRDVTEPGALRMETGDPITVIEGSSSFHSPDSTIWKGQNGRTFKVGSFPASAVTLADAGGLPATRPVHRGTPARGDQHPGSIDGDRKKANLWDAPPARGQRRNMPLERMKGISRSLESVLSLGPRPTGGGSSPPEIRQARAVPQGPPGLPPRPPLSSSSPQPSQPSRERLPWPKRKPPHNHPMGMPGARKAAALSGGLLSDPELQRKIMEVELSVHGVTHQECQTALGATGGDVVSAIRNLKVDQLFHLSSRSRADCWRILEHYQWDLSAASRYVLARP

[17] = biological target: T2, Non-receptor tyrosine-protein kinase TNK1 (Homo sapiens); conditions: at 1 µM
[18] = biological target: Activated CDC42 kinase 1 (Homo sapiens) (UniProt Q07912); conditions: at 0.1 µM
[19] = biological target: Activated CDC42 kinase 1 (Homo sapiens) (UniProt Q07912); conditions: at 1 µM
[20] = biological target: High affinity nerve growth factor receptor (Homo sapiens) (UniProt P04629); conditions: at 0.1 µM;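 also: each value is a mean of replicate percent inhibition readings against TRKA kinase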

| Structure (SMILES) | inhibition [1] [%] | inhibition [2] [%] | inhibition [3] [%] | inhibition [4] [%] | inhibition [5] [%] | inhibition [6] [%] | inhibition [7] [%] | inhibition [8] [%] | inhibition [9] [%] | inhibition [10] [%] | inhibition [11] [%] | inhibition [12] [%] | inhibition [13] [%] | inhibition [14] [%] | inhibition [15] [%] | inhibition [16] [%] | inhibition [17] [%] | inhibition [18] [%] | inhibition [19] [%] | inhibition [20] [%] |
| --- | --- | --- | --- | --- | --- | --- | --- | --- | --- | --- | --- | --- | --- | --- | --- | --- | --- | --- | --- | --- |
| COc1cc2ncn(-c3cc(O[C@@H](C)c4ccccc4Cl)c(C(N)=O)s3)c2cc1OC | 72 | -0.14 | 2.55 | 5.59 | 29.1 | 10.3 | 30.1 | -3.6 | -1.13 | -2.93 | -4.6 | 1.7 | 7.65 | 4.95 | 24.2 | 33.8 | 79.5 | 3.06 | 6.07 | 1.91 |
| NS(=O)(=O)c1ccc(N/N=C2\C(=O)Nc3ccc(C(=O)NCCc4c[nH]cn4)cc32)cc1 | 63.7 | 0.68 | 6 | 10.9 | 18.1 | -1.33 | 33 | -0.78 | 1.4 | -4.27 | -0.45 | 5.46 | 12.1 | 1.64 | 3.16 | 1.59 | 10.1 | 1.35 | 2.72 | 5.55 |
| COc1ccc2cc(-c3c(-c4ccncc4)nc(-c4ccc([S+](C)[O-])cc4)n3C)ccc2c1 (stereo not given) | -4.94 | 4.56 | 4.27 | 4.08 | 5.77 | 4.77 | 8.58 | -0.98 | -1.29 | -1.34 | -1.16 | 4.18 | 5.59 | 53.3 | 83.2 | 4.52 | 8.26 | 0.59 | 0.47 | 2.78 |
| COc1ccc(COc2ccc(Cc3cnc(N)nc3N)cc2OC)cc1 | 4.28 | 1.99 | 5.55 | 5.47 | 4.98 | 3.77 | 1.97 | 1.82 | 1.88 | 1.51 | 0.65 | 1.62 | 2.91 | 2.2 | 8.78 | 0.7 | -8.3 | 2.24 | 3.64 | 32.4 |
| Nc1nc(-c2ccc3c(c2)C(=Cc2cc(Br)c(O)c(Br)c2)C(=O)N3)cs1 | 7.25 | -0.43 | 2.87 | 2.9 | 7.73 | 0.53 | -0.25 | 9.94 | 53 | 1.06 | 0.99 | -1.8 | -1 | -0.24 | 3.72 | 0.05 | 37.1 | -1.13 | -0.19 | 1.01 |
| [O-][S+]1CCN(Cc2ccc(-c3ccc4ncnc(Nc5ccc(OCc6ccccc6)c(F)c5)c4c3)o2)CC1 | 5.92 | 2.75 | 7.9 | 3.51 | 1.61 | 5.28 | 8.51 | -1.06 | -3.12 | -2.3 | -0.11 | 3.42 | 4.7 | 2.18 | 2.24 | 0.61 | 7.01 | 0.67 | 0.38 | 1.24 |
| Fc1cccc(COc2ccc(Nc3ncnc4sc(-c5cccs5)cc34)cc2Cl)c1 | 2.09 | -5.24 | -0.08 | 5.26 | 4.79 | 2.2 | 2.77 | -1.04 | -1.24 | 0.32 | 1.01 | -0.73 | 1.47 | 1.07 | 2.01 | 3.5 | 4.12 | -0.19 | 1.13 | 1.3 |
| CC(=O)Nc1cccc(C#Cc2cncnc2Nc2ccc(OCc3cccc(F)c3)c(Cl)c2)n1 | 13.9 | 0.21 | 0.21 | 2.41 | -0.69 | 2.96 | 0.48 | 1.99 | 6.25 | 5.47 | -0.2 | -0.56 | 0.51 | -1.08 | 2.93 | -0.47 | 13.1 | -0.48 | 2.35 | -4.25 |
| COc1ccc(-c2coc3ncnc(N)c23)cc1 | 11 | 8.95 | 5.93 | 6.03 | 7.88 | 5.47 | 8.84 | -2.61 | -2.53 | -0.77 | -0.96 | 3.6 | 5.59 | 2.58 | 7.38 | 0.94 | -4.86 | 0.34 | 1.05 | 1.6 |
| O=C1NC(=O)C(c2cccc(Cl)c2)=C1Nc1ccc(O)c(Cl)c1 | 2.96 | -9.4 | 6 | 1.16 | 7.24 | 3.33 | 5.62 | -0.46 | -1.95 | 1.76 | 0.79 | 1.84 | 1.44 | 1.54 | 3.61 | 0.52 | 8.8 | -0.75 | -0.58 | -3.23 |
| NS(=O)(=O)c1cccc(-c2ccc3c(NC(=O)C4CC4)n[nH]c3c2)c1 | -2.02 | 6.3 | 3.46 | 3.46 | 5 | -4.15 | -1.21 | -0.76 | -1.91 | -1.3 | 0.39 | -1.67 | -2.6 | 1.65 | 3.55 | -2.18 | 2.91 | -0.31 | 0.27 | 0.7 |
| NC(=O)c1ccc(-c2nc(-c3ccccn3)c(-c3ccc4c(c3)OCO4)[nH]2)cc1 | 13.7 | -0.12 | -1.49 | 2.07 | 2.89 | 3.87 | 4.86 | 2.17 | 1.98 | 0.63 | 0.21 | 3.16 | 2.63 | 5.33 | 5.38 | 1.36 | -0.98 | 0.29 | 1.03 | 1.52 |
| CCn1c(-c2nonc2N)nc2cncc(C(=O)N3CCNCC3)c21 | 5.78 | 3.02 | 4.33 | 7.86 | 7.97 | 14.1 | 16.4 | -3.72 | -2.89 | -1.71 | 3.25 | 7.87 | 7.17 | 6.61 | 5.14 | 3.89 | 5.69 | 1.51 | 1.52 | 1.71 |

— ChEMBL document CHEMBL1961873, “Compounds: GSK PKIS; Assays: Nanosyn kinase panel” (2012)
